# Most compounds without a hit are left out; they make up all but 10% or so of the library.
# Luciferase inh: Firefly luciferase inhibition profiling of diverse chemical library using quantitative high-throughput screening; Potency, µM (doses to about 115 µM), most hits filed as inhibitors; 76,000 tested, 2.5% active; Luciferin 4-monooxygenase (Photinus pyralis), P08659; purified P. pyralis luciferase, luminescence, biochemical; AID 1347043, 2019; note: nearly all actives have a fitted effect of over 65% in size
#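 Purified 10nM P. pyralis luciferase with 10uM D-luciferin and 10uM ATP in 50mM Tris acetate pH 7.5, 10mM Mg acetate, 0.01% Tween-20, 0.05% BSA. qHTS titration; luminescence read by CCD imager.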
# HEK293 tox: Cytotoxic Profiling in HEK 293 Cell Line of Diverse Libraries Using Quantitative High-Throughput Screening | 94,000 tested, 6.6% active | HEK 293 viability, ATP luminescence (CellTiter-Glo), 48-72 h | Potency, µM (series often up to 115 µM), for the others: top-dose activity change, negative = cytotoxicity, hits mostly inhibitors; note: nearly all actives have a fitted effect of over 60% in size
#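 Cytotoxicity was scored by loss of ATP-coupled luminescence (CellTiter-Glo) in HEK 293 cells. Compound treatment ran 48 or 72 hr at 37 degree Celsius, 5% CO2, 95% humidity.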
# GPT2 inh: Primary qHTS assay for inhibitors of Glutamate pyruvate transaminase 2 (GPT2); Alanine aminotransferase 2 (Homo sapiens), Q8TD30; Recombinant GPT2, coupled pyruvate oxidase/HRP Amplex Red fluorescence; Potency, µM (titrated, usually from 57.7 µM), for inactives: top-dose activity change, negative = inhibition, most hits filed as inhibitors; 100,000 tested, 0.25% active; AID 1671188, 2021; note: nearly all actives have a fitted effect of over 60% in size
#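 Fluorescence of coupled pyruvate oxidase/HRP/Amplex Red system (50uM Amplex, 30 min, dark) reports pyruvate formed by GPT2. Enzyme reaction: 10ng/uL GPT2, 2mM L-alanine, 250uM a-KG, 30 min room temperature, pH 7.5; 50uM AOA control.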
# NPR1 antag: Natriuretic polypeptide receptor (hNpr1) antagonism - Primary qHTS. 76,000 tested, 1.6% active. HEK293 hNpr1 GloSensor cGMP, ANP-stimulated luminescence. Atrial natriuretic peptide receptor 1 (Homo sapiens), P16066. Potency, µM (series often up to 46.3 µM), inactives show at the highest dose activity change, negative = inhibition, hits mostly inhibitors; calls by dose curve; note: nearly all actives have a fitted effect of over 60% in size
#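 HEK293 cells stably expressing human Npr1 and cGMP GloSensor pGS-40F, loaded 2 h with 2% GloSensor reagent, given compound 30 min at room temperature. Luminescence read before and 20 min after 0.1 nM hNppA.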
# NIH3T3 tox: Cytotoxic Profiling in NIH 3T3 Cell Line of Diverse Libraries Using Quantitative High-Throughput Screening | NIH 3T3 viability, CellTiter-Glo ATP luminescence, 48-72 h | Potency, µM (top dose mostly 96.7 µM), without a hit: top-dose activity change, negative = cytotoxicity, actives largely listed as inhibitors | 94,000 tested, 4.3% active; note: nearly all actives have a fitted effect of over 55% in size
#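 NIH 3T3 cells at 400 cells/well received 23 nL of compound by pintool and were incubated 48 or 72 h at 37 °C. Viability was read as ATP-coupled CellTiter-Glo luminescence.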
# * marks the source's active call; other numbers are inactive results; i = inactive; ? = inconclusive; · = no result given; [ ] = another dose, or the depositor's remark. Unless noted, calls come from the whole dose curve; as a rule, active = well fitted curve in the direction sought with a large enough effect; inconclusive = small, poorly fitted or top-dose-only effect, or another doubt; inactive = no such curve, though single readings can be large; an effect the other way counts as inactive or inconclusive. % is set by controls: 0 for no effect and ±100 for the full control effect; potency is the fitted concentration of half-maximal effect.
SMILES,Luciferase inh,HEK293 tox,GPT2 inh,NPR1 antag,NIH3T3 tox
COc1ccc(-c2cc(N3CCC(NC(=O)c4ccccc4Cl)C3)n[nH]2)cc1 (stereo not drawn),i,?,?,-0.3%,?
O=C1CCCN1CCN1CCOc2c(O)cc(-c3csc4ccccc34)cc2C1,i,44.7µM*,4.3%,2.3%,?
O=C([C@@H]1C[C@H](c2ccc(F)cc2)N(Cc2ccccc2Cl)C1)N1CCOCC1,i,?,-23.4%[88.5 µM],-4.6%[70.6 µM],89.1µM*
CCCCn1c(=O)[nH]c2cccnc21,i,1.3%[230 µM],?,12.6%[70.6 µM],-12.1%[174 µM]
C#CCNC[C@@H]1C=C(C)[C@H](Cc2nnc(Cc3c[nH]c4ccccc34)o2)C[C@H]1C(C)C,i,50.1µM*,1.7%[88.5 µM],-12.7%[70.6 µM],?
O=C(C1CCCC1)N1CCC2(CC1)CC(N1CCCCC1)CCO2 (stereo not drawn),·,-12.1%,-11.4%,·,-28.0%
O=C(Cc1cccc(Cl)c1)NC1CCN(Cc2ccc(-c3ccsc3)cc2)C1 (stereo not drawn),·,?,·,·,8.91µM*
COCc1cc(C[C@@H]2CC[C@H](O)[C@@H](CNC(=O)N3CCOCC3)O2)no1,i,3.5%[172 µM],i,9.6%[70.6 µM],0.7%[138 µM]
OC1(CN2CCN(CCc3ccccn3)CC2)CCCNC1 (stereo not drawn),i,-4.8%,-0.6%,1.0%,2.8%
Cc1ccc(-c2cn3c(n2)CO[C@@H](CNC(C)C)C3)cc1,39.8µM*,?,-10.6%[88.5 µM],1.7%[70.6 µM],?
COc1ccc2c(c1)CN(CC=C(C)C)C(=O)CCN2CC(O)COc1ccccc1 (stereo not drawn),·,79.4µM*,·,·,?
COCCN1Cc2ccc(NCc3ccccc3)nc2C(C)(C(=O)NCc2ccccc2)C1 (stereo not drawn),i,50.1µM*,-6.6%,-10.1%,44.7µM*
Cn1cnc(C(=O)N2CCC(Cc3ccc(COc4cccc(F)c4)cc3)CC2)c1,·,15.8µM*,-7.7%,·,?
COC(=O)N1CCCC(C(=O)N2CCC(N3Cc4cccn4C3=O)CC2)C1 (stereo not drawn),·,0.5%,i,·,-11.8%
COc1ccc(CN2C(=O)[C@@H]3C[C@@H](CN3Cc3ccccc3OC)Oc3ccccc32)cc1,i,i,i,-11.6%,i
Cc1ccc2nc3n(c2c1)[C@@H](CNS(=O)(=O)Cc1ccccc1)COC3,i,?,-4.5%[88.5 µM],?,?
Cc1noc(C)c1CC(=O)NCC1Cn2cccc2C(=O)N1C (stereo not drawn),i,-2.4%,3.9%,-1.4%,-6.2%
O=C1CC(c2ccccc2)N(C(=O)CNC(=O)c2ccc3ccccc3n2)CCCCCCN1 (stereo not drawn),i,-30.4%,-6.5%,2.6%,-17.0%
Cc1ccc(CN2CC(Oc3ccccc3C(=O)N3CCOCC3)C2)cc1C,i,44.7µM*,0.6%,1.5%,?
S=C(NC1CCCCC1)N[C@H]1CO[C@H]2[C@@H]1OC[C@@H]2n1nnnc1-c1ccc2c(c1)OCO2,i,?,i,?,?
COc1cccc(-c2cc(-c3ccncc3)c3cncn3c2)c1OC,i,89.1µM*,-11.8%[88.5 µM],-3.5%[70.6 µM],?
Oc1ccc(CN2CCCCC2c2nc(CCOCC3CC3)no2)cc1 (stereo not drawn),i,?,i,0.3%,-22.0%
CC(C)(C)NC(=O)C[C@@H]1CCNC[C@@H]1Cc1cc(CC2CCCCC2)on1,i,44.7µM*,-10.2%[88.5 µM],6.6%[70.6 µM],35.5µM*
